Among the data in PubChem BioAssay are inhibition and activity values, retold here.

Active and inactive are the calls of the source. Unless noted, how the calls were made is not given here.

A short description of test [1]: inhibition of Brca1/Bard1 split-luciferase complementation, confirmation, counter-screen for Mdm2/MdmX interaction inhibitor project, luminescence, single concentration (AID 504668). As to conditions: Brca1/Bard1 bimolecular luciferase complementation counterscreen, at 8 µM, stronger effect = higher value.
In test [2] the target is PEG-3 (UniProt Q6IN02). Nature of the test: Peg3 promoter luciferase inhibitors, potency, dose response, cell-based, HeLa, CREF/GAPDH counter-screen panel (AID 624167). As to conditions: CREF/GAPDH counter-screens; HeLa PEG-Prom luciferase reporter, overnight, run 1, dose range 1, at 100 µM (top of the series) unless noted.
Chain of PEG-3 (Q6IN02 whole entry, looked up): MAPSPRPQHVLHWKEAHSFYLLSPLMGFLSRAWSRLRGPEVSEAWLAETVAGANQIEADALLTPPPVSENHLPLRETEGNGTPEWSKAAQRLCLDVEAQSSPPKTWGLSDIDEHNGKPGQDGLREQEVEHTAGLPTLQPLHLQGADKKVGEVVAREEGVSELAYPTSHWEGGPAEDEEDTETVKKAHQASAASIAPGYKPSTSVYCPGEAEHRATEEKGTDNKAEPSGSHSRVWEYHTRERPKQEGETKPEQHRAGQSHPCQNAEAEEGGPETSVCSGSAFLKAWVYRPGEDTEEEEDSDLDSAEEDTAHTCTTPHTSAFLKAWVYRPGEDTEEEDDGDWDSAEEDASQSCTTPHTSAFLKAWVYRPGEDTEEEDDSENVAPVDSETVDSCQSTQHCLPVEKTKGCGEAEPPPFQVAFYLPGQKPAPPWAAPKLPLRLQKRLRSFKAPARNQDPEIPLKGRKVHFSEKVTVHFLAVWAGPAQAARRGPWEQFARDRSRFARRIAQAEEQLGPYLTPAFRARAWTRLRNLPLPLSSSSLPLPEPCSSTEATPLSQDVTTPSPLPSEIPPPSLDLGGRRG
Test [3] has as its target PEG-3 (UniProt Q6IN02). The description is as above. As to conditions: CREF/GAPDH counter-screens; HeLa PEG-Prom luciferase reporter, overnight, run 2, dose range 1, at 100 µM (top of the series) unless noted.
Test [4] deals with Rat fibroblasts (CREF). The description is as above. As to conditions: CREF/GAPDH counter-screens; run 1, dose range 1, at 100 µM (top of the series).
Test [5] deals with Rat fibroblasts (CREF). The description is as above. As to conditions: CREF/GAPDH counter-screens; run 2, dose range 1, at 100 µM (top of the series).
Test [6] concerns the target Tumor necrosis factor receptor superfamily member 10B (Homo sapiens) (UniProt O14763). Nature of the test: caspase-8 TRAIL sensitization, hit retest, confirmation, cell-based, NB7+caspase-8, with/without TRAIL, luminescence panel (AID 651596; in the data active means activity above about 50%). As to conditions: NB7 neuroblastoma + caspase-8, TRAIL sensitization, luminescence viability, with TRAIL, mean of runs, at 10 µM, stronger effect = higher value.

Assay in test [7]: as above
As to conditions: NB7 neuroblastoma + caspase-8, without TRAIL, luminescence viability, without TRAIL, mean of runs, at 10 µM.

Test [8] is described as follows: inhibitors of PAF-induced NFkB signaling in CF airway cells, dose response, cell-based, uHTS hits, panel, cytotoxicity readout (AID 624344). The note with it: CF bronchial epithelial cells, PAF-induced NFkB reporter inhibition, with PAF, run 1; at 79 µM (top of the series) unless noted.
Assay in test [9]: as above
The note with it: CF bronchial epithelial cells, PAF-induced NFkB reporter inhibition, with PAF, run 2; at 79 µM (top of the series) unless noted.

Chain of Tumor necrosis factor receptor superfamily member 10B (Homo sapiens) (O14763 whole entry, looked up): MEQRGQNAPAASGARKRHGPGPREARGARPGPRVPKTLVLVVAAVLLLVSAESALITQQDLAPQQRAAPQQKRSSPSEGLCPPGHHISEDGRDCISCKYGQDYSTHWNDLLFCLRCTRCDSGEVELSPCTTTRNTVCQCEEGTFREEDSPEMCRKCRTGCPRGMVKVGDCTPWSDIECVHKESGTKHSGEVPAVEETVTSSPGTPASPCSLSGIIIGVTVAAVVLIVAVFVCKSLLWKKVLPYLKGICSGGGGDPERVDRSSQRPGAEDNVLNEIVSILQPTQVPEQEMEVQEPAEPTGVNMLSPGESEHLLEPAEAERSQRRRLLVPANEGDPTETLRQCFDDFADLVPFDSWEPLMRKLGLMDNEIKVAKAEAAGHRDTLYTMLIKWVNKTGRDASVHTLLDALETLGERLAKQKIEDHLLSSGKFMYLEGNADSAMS

Turning to `Cc1ccc(-c2nnc(SCC(=O)Nc3ccccc3F)o2)cc1`, the inhibition was 32.6% (active) in [1]; 98.6% in the test with PEG-3 [2]; 94.7% with PEG-3 [3]; 97.2% in the test with Rat fibroblasts (CREF) [4]; 97.2% in the test on Rat fibroblasts (CREF) [5]. Also, the activity in test [6] turned out to be 83%; in test [7], 83.2%.

As to `O=c1c2ccccc2sc2ccc(C#CC3(O)CCCCC3)cc12`, the inhibition in test [1] was 25.4% (active); with PEG-3 [2], 99.4%; in the test with PEG-3 [3] it was 98%; in the test with Rat fibroblasts (CREF) [4], 100%; in the test with Rat fibroblasts (CREF) [5], 100%. The activity in test [6] was determined as 97.6%; in test [7], 97.2%.

For the molecule `Cc1ccc(C(=O)Nc2cc3ccccc3oc2=O)cc1`, the inhibition in test [1] is 31.8% (active); in the test with PEG-3 [2], 84.5%; with PEG-3 [3], 78.7%; with Rat fibroblasts (CREF) [4], 84.6%; with Rat fibroblasts (CREF) [5] it was 87.1%.

With `Clc1cccc(Nc2ncnc3ccc(Br)cc23)c1`, the inhibition in test [1] was 35.6% (active); in [8], 109%; in test [9], 104%.

Regarding `O=C(Nc1ccc([N+](=O)[O-])cc1)C(=O)Nc1cccc(C(=O)O)c1`, the inhibition is 31% (active) in test [1]; 92.5% with PEG-3 [2]; 95% in the test with PEG-3 [3]; 97.5% in the test with Rat fibroblasts (CREF) [4]; 96.8% in the test with Rat fibroblasts (CREF) [5].

With `Cc1nc2sc(C(N)=O)c(N)c2c(C)c1CC(=O)c1ccccc1`, the values for the inhibition in test [1], in [8] and in [9] were 31.4% (active), 101% and 80.3%, respectively.

For the molecule `CCn1c(Oc2ccccc2F)nc2c1c(=O)n(C)c(=O)n2C`, the inhibition in test [1] was 23.1% (active); in [8], 113%; in test [9] it was 96.5%.

For `CCCN(CCC)c1ncnc2nc[nH]c12`, the values for the inhibition in test [1], in test [8] and in test [9] were 34.6% (active), 109% and 108%, respectively.

`FC(F)(F)c1nnc2c(Sc3ccc(Cl)cc3)nc3ccccc3n12`: the results for the inhibition in test [1], in [8] and in test [9] were 31.6% (active), 98% and 109%, respectively.

In the case of `CCOc1cc(Br)c(Br)c(C=Nc2ccc(NC(C)=O)cc2)c1O`, the inhibition in [1] was 33.1% (active); in test [8] it was 105%; in test [9] it was 115%.

For the molecule `COc1ccc(-c2cc(=O)oc3c(C)c(OC(=O)c4cccs4)ccc23)cc1`, the inhibition in test [1] was 32.9% (active); in [8], 66.8%; in [9], 93%.

In the case of `O=C(Nc1nc2ccc(F)cc2s1)C1CCN(S(=O)(=O)c2cc([N+](=O)[O-])ccc2Cl)CC1`, the inhibition in [1] is 25.5% (active); in [8] it was 105%; in test [9], 112%.

Regarding `Cn1nnnc1Sc1ncnc2scc(-c3ccc[nH]3)c12`, the inhibition in test [1] was 29.2% (active); in test [8] it was 66.8%; in test [9], 61.6%.

For the molecule `Cn1c(Oc2ccc(Cl)cc2)c(C=O)c2ccccc21`, the inhibition in test [1] was 34.4% (active); in [8] it was 104%; in [9], 109%.

Regarding `Cc1cccc(CNc2ncnc3ccc(-c4ccoc4)cc23)c1`, the inhibition in test [1] was 23.8% (active); in test [8], 114%; in test [9] it was 106%.

`CCC(C)Oc1cc(-c2ccnc(Nc3cccc(Cl)c3)n2)ccn1` (stereo not given): the inhibition is 25.4% (active) in test [1], 102% in test [8] and 117% in test [9].

In the case of `OCCCNc1ncnc2scc(-c3ccc(Cl)cc3)c12`, the figures for the inhibition in test [1], in test [8] and in test [9] were 33.2% (active), 115% and 103%, respectively.

As to `COc1ccc(-c2cncnc2-c2ccc(OC)cc2O)cc1`, the figures for the inhibition in test [1], in [8] and in [9] were 27.2% (active), 101% and 93.5%, respectively.

On to `Cc1ccc(NC(=O)Nc2nnc(-c3ccncc3)s2)cc1C`, for which the inhibition in test [1] is 23.3% (active); in test [8], 102%; in test [9], 114%.

As to `C=C(C)COc1ccc(-c2[nH]ncc2-c2ccc(OC)cc2)c(O)c1`, the figures for the inhibition in test [1], in [8] and in test [9] were 28.9% (active), 114% and 105%, respectively.

Take `Clc1cncc(Cl)c1N/N=C/c1ccncc1`: the results for the inhibition in test [1], in test [8] and in [9] were 27.6% (active), 105% and 118%, respectively.

With `Oc1ccc(CCNc2ncnc3ccc(Cl)cc23)cc1`, the inhibition in test [1] is 28.6% (active); in [8], 113%; in test [9] it was 106%.

On to `CC(=O)c1cccc(NC(=O)Nc2cccnc2)c1`, for which the inhibition in [1] was 27.6% (active); in [8], 119%; in [9], 93.2%.

In the case of `O=C(/C=C/c1cccc([N+](=O)[O-])c1)n1cnc2ccccc21`, the inhibition in test [1] is 24.6% (active); in [8], 102%; in test [9], 111%.

As for `CCOC(=O)Nc1ccc2c(c1)N(C(=O)CCN(CC)CC)c1ccccc1S2=O` (stereo not given), the values for the inhibition in test [1], in test [8] and in test [9] were 29.9% (active), 102% and 107%, respectively.

In the case of `NC(=O)N/N=C/c1c(Sc2nnnn2-c2ccccc2)nc2ccccn2c1=O`, the inhibition was 23.4% (active) in test [1], 103% in [8] and 105% in [9].

With `CC(C)CN=C(NS(=O)(=O)c1ccccc1)C(Cl)(Cl)Cl`, the results for the inhibition in test [1], in [8] and in test [9] were 35.9% (active), 102% and 112%, respectively.

Take `CCOc1ccc(-n2c(C)c(C(C)=O)c3cc(O)ccc32)cc1`: the inhibition in test [1] was 31.2% (active); in [8], 90%; in test [9], 88.2%.

On to `COc1ccc(-c2cn[nH]c2-c2ccc(O)cc2O)cc1`, for which the values for the inhibition in test [1], in test [8] and in test [9] were 25.3% (active), 104% and 112%, respectively.

In the case of `Cc1cc(N2CCOCC2)c2c(N)c(Br)cc(C)c2n1`, the inhibition in test [1] was 35.4% (active); in test [8], 118%; in [9], 97.8%.

In the case of `O=[N+]([O-])c1ccc2ncnc(N3CCN(Cc4ccc5c(c4)OCO5)CC3)c2c1`, the inhibition in test [1] was 24.3% (active); in test [8], 112%; in test [9], 91.3%.

Regarding `Cc1[nH]nc2ncc(C(=O)c3ccccc3O)cc12`, the inhibition in test [1] is 30.4% (active); in test [8] it was 109%; in test [9], 92.1%.

Consider `CCN(CC)S(=O)(=O)c1ccc(NC(=O)Nc2cccc(C(F)(F)F)c2)cc1`, for which the inhibition in [1] is 35.2% (active); in test [8], 114%; in test [9] it was 99.2%. For the same molecule, the activity was 82.6% in [6] and 71.3% in test [7].

As to `COc1ccc2cc(C(N)=O)c(=Nc3ccc(C)cc3)oc2c1`, the figures for the inhibition in test [1], in [8] and in test [9] were 35.2% (active), 87.6% and 75.7%, respectively.

`COc1ccc(Cc2nnc(SCc3ccc([N+](=O)[O-])cc3)o2)cc1`: the inhibition is 28.9% (active) in test [1], 113% in test [8] and 97.4% in test [9].

Regarding `c1cc2[nH]snc2c2nc(C3CC3)nc12`, the inhibition was 26.4% (active) in test [1], 101% in test [8] and 118% in test [9].

In the case of `CC(C)c1nc(NCCO)c(C#N)c2c1CCCC2`, the inhibition in [1] was 35% (active); in [8], 112%; in [9], 103%.

For `Cn1c(=O)c2c(nc(Oc3ccc4ccccc4c3)n2C)n(C)c1=O`, the inhibition is 33.6% (active) in [1], 93.3% in test [8] and 81.7% in test [9].

On to `O=C(Nc1cccc2[nH]ncc12)c1ccc(F)cc1`, for which the inhibition in [1] is 25% (active); in test [8], 102%; in test [9], 95.5%.

With `COc1cccc(-c2nnc3sc(C4CCCCC4)nn23)c1`, the inhibition in test [1] is 25% (active); in test [8], 111%; in test [9], 104%.

Consider `CCN1CCN(Cc2ccc(NC(=O)c3ccc(C)c(NC(=O)C(=O)c4c[nH]c5ccccc45)c3)cc2C(F)(F)F)CC1`, for which the inhibition in test [1] was 30.8% (active); in test [8], 103%; in test [9] it was 112%.

Take `COc1cc2cncc(Cc3ccc(Cl)cc3)c2cc1OC`: the inhibition in test [1] was 26.2% (active); in [8], 104%; in test [9], 109%.

As for `Cc1[nH]nc2nc(SCC(=O)NCCC3=CCCCC3)n(-c3ccc(Br)cc3)c(=N)c12`, the figures for the inhibition in test [1], in [8] and in [9] were 31.1% (active), 100% and 111%, respectively. For the same molecule, the activity was found to be 58.5% in test [6] and 88.4% in test [7].
